In PubChem BioAssay (Tox21):
“And” between values parts separate entries of the source, which are not always exact repeats. Equal values may be shown once. Records with an inconclusive call do not appear. The source made the active and inactive calls. The call rests on the fitted dose curve; in most records, active means well fitted curve in the direction sought with a large enough effect in the repeat runs; inconclusive means weak or mixed curves; inactive means no such curve, though single readings can be large; an effect the other way counts as inactive or inconclusive.

What was measured:
[1] = qHTS RealTime-Glo MT Cell Viability Assay in HEK293 cells - 16 hour (AID 1224872); further: nearly all actives have a fitted effect of over 50% in size; further: potency means the concentration at half of the fitted maximal effect
In short: (§1)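 Assay medium contained NanoLuc luciferase plus cell-permeant prosubstrate, added with HEK293 cells at 600 cells/well. After 5 h at 37 C/5% CO2 compounds were added; plates stayed at 37 C for 40 h with serial luminescence reads.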

[2] = qHTS RealTime-Glo MT Cell Viability Assay in HepG2 cells - 8 hour (AID 1224873); further: nearly all actives have a fitted effect of over 55% in size; further: potency means the concentration at half of the fitted maximal effect
In short: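 HepG2 cells mixed with RealTime-Glo MT reagents (NanoLuc plus cell-permeant prosubstrate) were seeded at 600 cells/well, incubated 5 h at 37 C/5% CO2, then pinned with compounds in DMSO; nonlytic luminescence tracked viability during 40 h treatment.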

[3] = qHTS RealTime-Glo MT Cell Viability Assay in HEK293 cells - 40 hour (AID 1224874); settings: RealTime-Glo luminescence; max response: active compounds read low; further: nearly all actives have a fitted effect of over 50% in size; further: potency means the concentration at half of the fitted maximal effect
In short: (§2)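 Luminescence readout at each listed time point; HEK293, 600 cells/well, RealTime-Glo MT reagent added with cells; compounds pinned (23 nL in DMSO) after 5 h at 37 C; continuous culture at 37 C.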

[4] = A CellTox Green Cytotoxicity Assay to monitor cytotoxicity in HEK293 cells - 24 hour (AID 1224875); further: nearly all actives have a fitted effect of over 45% in size; further: potency means the concentration at half of the fitted maximal effect
In short: (§3)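 Read-out: fluorescence of a cell-impermeant cyanine dye staining DNA of dead cells, proportional to cytotoxicity. HEK293, 600 cells/well with reagent, compound (23 nL DMSO) added after 5 h; reads at 0, 8, 16, 24, 32, 40 h.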

[5] = qHTS RealTime-Glo MT Cell Viability Assay in HepG2 cells - 32 hour (AID 1224877); further: nearly all actives have a fitted effect of over 55% in size; further: potency means the concentration at half of the fitted maximal effect
In short: (§4)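 qHTS, HepG2, 600 cells/well, RealTime-Glo (NanoLuc + prosubstrate) added with cells; 5 h preincubation; DMSO compound addition; 37 C; luminescence at 0/8/16/24/32/40 h.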

[6] = A CellTox Green Cytotoxicity Assay to monitor cytotoxicity in HepG2 cells - 24 hour (AID 1224878); further: nearly all actives have a fitted effect of over 45% in size; further: potency means the concentration at half of the fitted maximal effect
In short: (§5)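 HepG2, 600 cells/well premixed w/ CellTox Green; 5 h settle, 37 C/5% CO2; pintool cpd add (DMSO); 37 C, 40 h; fluorescence read at 0, 8, 16, 24, 32, 40 h.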

[7] = A CellTox Green Cytotoxicity Assay to monitor cytotoxicity in HepG2 cells - 40 hour (AID 1224879); further: nearly all actives have a fitted effect of over 40% in size; further: potency means the concentration at half of the fitted maximal effect
In short: as §5

[8] = qHTS RealTime-Glo MT Cell Viability Assay in HEK293 cells - 0 hour (AID 1224880); further: nearly all actives have a fitted effect of over 45% in size; further: potency means the concentration at half of the fitted maximal effect
In short: as §2

[9] = A CellTox Green Cytotoxicity Assay to monitor cytotoxicity in HEK293 cells - 32 hour (AID 1224881); further: nearly all actives have a fitted effect of over 40% in size; further: potency means the concentration at half of the fitted maximal effect
In short: as §3

[10] = A CellTox Green Cytotoxicity Assay to monitor cytotoxicity in HepG2 cells - 0 hour (AID 1224882); further: nearly all actives have a fitted effect of over 35% in size
In short: as §5

[11] = A CellTox Green Cytotoxicity Assay to monitor cytotoxicity in HEK293 cells - 8 hour (AID 1224884); further: nearly all actives have a fitted effect of over 35% in size; further: potency means the concentration at half of the fitted maximal effect
In short: as §3

[12] = qHTS RealTime-Glo MT Cell Viability Assay in HepG2 cells - 16 hour (AID 1224885); further: nearly all actives have a fitted effect of over 50% in size; further: potency means the concentration at half of the fitted maximal effect
In short: as §4

[13] = qHTS RealTime-Glo MT Cell Viability Assay in HEK293 cells - 24 hour (AID 1224886); further: nearly all actives have a fitted effect of over 50% in size; further: potency means the concentration at half of the fitted maximal effect
In short: as §1

[14] = A CellTox Green Cytotoxicity Assay to monitor cytotoxicity in HEK293 cells - 16 hour (AID 1224888); further: nearly all actives have a fitted effect of over 35% in size; further: potency means the concentration at half of the fitted maximal effect
In short: as §3

[15] = A CellTox Green Cytotoxicity Assay to monitor cytotoxicity in HepG2 cells - 8 hour (AID 1224890); further: nearly all actives have a fitted effect of over 45% in size; further: potency means the concentration at half of the fitted maximal effect
In short: as §5

[16] = qHTS assay to identify small molecule antagonists of the estrogen receptor alpha (ER-alpha) signaling pathway using the BG1 cell line in the presence of 0.1 nM 17-beta-estradiol - cell viability counter screen (AID 1259241); further: nearly all actives have a fitted effect of over 40% in size; further: potency means the concentration at half of the fitted maximal effect
In short: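 VM7Luc4E2, 4,000 cells/well, phenol red-free medium + 10% charcoal-stripped FBS; 24 hr plating; cpd + 0.1 nM E2 final, 22 hr 37C/5% CO2; CellTiter-Fluor 30 min, fluorescence.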

[17] = A CellTox Green Cytotoxicity Assay to monitor cytotoxicity in HepG2 cells - 16 hour (AID 1224876); further: nearly all actives have a fitted effect of over 45% in size; further: potency means the concentration at half of the fitted maximal effect
In short: as §5

[18] = A CellTox Green Cytotoxicity Assay to monitor cytotoxicity in HepG2 cells - 32 hour (AID 1224883); further: nearly all actives have a fitted effect of over 50% in size; further: potency means the concentration at half of the fitted maximal effect
In short: as §5

[19] = qHTS RealTime-Glo MT Cell Viability Assay in HEK293 cells - 8 hour (AID 1224887); further: nearly all actives have a fitted effect of over 50% in size; further: potency means the concentration at half of the fitted maximal effect
In short: as §2

[20] = qHTS RealTime-Glo MT Cell Viability Assay in HepG2 cells - 0 hour (AID 1224889); further: nearly all actives have a fitted effect of over 50% in size
In short: as §4
On the % scale 0 is the no-effect control and ±100 the full control effect.

CCC[CH2][Sn]([CH2]CCC)([O]C(C)=O)[O]C(C)=O
inactive: Potency [2] | Potency [8] | Potency [10] | Potency [11] | Potency [15]
active: Potency [1] 0.0879 µM | Potency [3] 69.8 nM | Potency [4] 1.24 µM | Potency [5] 0.221 µM | Potency [6] 0.312 µM | Potency [7] 248 nM | Potency [9] 392 nM | Potency [12] 0.554 µM | Potency [13] 87.9 nM | Potency [14] 4.4 µM | Potency [16] 0.692 µM

CC[N+]1(CC)CCC(OC(=O)C(O)(c2ccccc2)c2ccccc2)C1 (configuration not stated)
inactive: Potency [1] | Potency [2] | max response [3] 2.71% | Potency [4] | Potency [17] | Potency [6] | Potency [7] | Potency [8] | Potency [9] | Potency [18] | Potency [11] | Potency [12] | Potency [13] | Potency [19] | Potency [14] | Potency [20] | Potency [15]

ClCBr
inactive: Potency [1] | Potency [2] | max response [3] 7.13% | Potency [4] | Potency [5] | Potency [6] | Potency [7] | Potency [8] | Potency [9] | Potency [10] | Potency [18] | Potency [11] | Potency [12] | Potency [13] | Potency [19] | Potency [14] | Potency [20] | Potency [15] | Potency [16]

CC(=O)[O][Sn]([c]1ccccc1)([c]1ccccc1)[c]1ccccc1
active: Potency [1] 0.049 µM | Potency [2] 11 µM | Potency [3] 34.7 nM | Potency [4] 0.245 µM | Potency [9] 219 nM | Potency [11] 0.347 µM | Potency [13] 43.6 nM | Potency [19] 0.123 µM | Potency [15] 13.8 µM | Potency [16] 0.545 µM
inactive: Potency [8] | Potency [10]

[F][Sn]([c]1ccccc1)([c]1ccccc1)[c]1ccccc1
active: Potency [1] 0.549 µM | Potency [2] 1.74 µM | Potency [3] 436 nM | Potency [4] 3.47 µM | Potency [5] 0.347 µM | Potency [6] 2.19 µM | Potency [7] 692 nM | Potency [9] 1740 nM | Potency [18] 1.95 µM | Potency [11] 5.49 µM | Potency [12] 0.871 µM | Potency [13] 490 nM | Potency [19] 1.74 µM | Potency [15] 2.45 µM | Potency [16] 24.3 µM
inactive: Potency [8] | Potency [20]

COc1ccc2c3c1O[C@H]1[C@H](O)CC[C@H]4[C@@H](C2)N(C)CC[C@@]341
inactive: Potency [1] | Potency [2] | max response [3] -1.3% | Potency [4] | Potency [5] | Potency [6] | Potency [7] | Potency [8] | Potency [10] | Potency [18] | Potency [11] | Potency [12] | Potency [13] | Potency [19] | Potency [14] | Potency [20] | Potency [15] | Potency [16]

CC(=O)[O-].CC(=O)[O-].CC(=O)[O-].[Cr+3]
inactive: Potency [1] | Potency [2] | max response [3] -0.681% | Potency [4] | Potency [17] | Potency [6] | Potency [7] | Potency [8] | Potency [9] | Potency [10] | Potency [18] | Potency [12] | Potency [13] | Potency [19] | Potency [14] | Potency [15]

Nc1c(Cl)c(Cl)c(Cl)c(Cl)c1Cl
inactive: Potency [1] | Potency [2] | max response [3] -2.22% | Potency [4] | Potency [5] | Potency [8] | Potency [9] | Potency [11] | Potency [12] | Potency [13] | Potency [19] | Potency [20]

CN1[C@@H]2CC[C@H]1CC(O)C2 (some centres not stated)
inactive: Potency [1] | Potency [2] | max response [3] 15.4% | Potency [4] | Potency [5] | Potency [6] | Potency [7] | Potency [8] | Potency [9] | Potency [10] | Potency [18] | Potency [11] | Potency [12] | Potency [13] | Potency [19] | Potency [14] | Potency [20] | Potency [15] | Potency [16]

S=C=Nc1ccccc1
inactive: Potency [1] | Potency [2] | max response [3] -7.14% | Potency [4] | Potency [5] | Potency [6] | Potency [7] | Potency [8] | Potency [9] | Potency [10] | Potency [11] | Potency [12] | Potency [13] | Potency [19] | Potency [14] | Potency [20] | Potency [15] | Potency [16]

O=C1C(Cl)=C(Cl)C(=O)C(Cl)=C1Cl
inactive: Potency [10] | Potency [14] | Potency [16]
active: Potency [1] 27.4 µM | Potency [2] 43.5 µM and 21.9 µM | Potency [3] 21.8 µM and 21.9 µM | Potency [4] 21.8 µM and 24.5 µM | Potency [17] 48.8 µM and 19.5 µM | Potency [7] 21.8 µM and 17.4 µM | Potency [8] 3.08 µM and 9.77 µM | Potency [9] 21.8 µM and 21.9 µM | Potency [18] 21.8 µM and 19.5 µM | Potency [13] 24.5 µM and 21.9 µM | Potency [19] 21.8 µM | Potency [15] 21.9 µM

O=C(N[C@H]1N=C(c2ccccc2F)c2cccc3c2N(CC3)C1=O)c1cc2ccccc2[nH]1
inactive: Potency [1] | Potency [2] | max response [3] -4.67% | Potency [4] | Potency [5] | Potency [6] | Potency [7] | Potency [8] | Potency [9] | Potency [18] | Potency [11] | Potency [12] | Potency [13] | Potency [19] | Potency [14] | Potency [20] | Potency [15] | Potency [16]

O=C(CCCCl)c1ccc(F)cc1
inactive: Potency [1] | Potency [2] | max response [3] -0.41% | Potency [4] | Potency [17] | Potency [7] | Potency [8] | Potency [9] | Potency [10] | Potency [18] | Potency [11] | Potency [12] | Potency [13] | Potency [19] | Potency [14] | Potency [20] | Potency [15] | Potency [16]

N#Cc1c2ccccc2cc2ccccc12
inactive: Potency [1] | Potency [2] | max response [3] -9.07% | Potency [4] | Potency [6] | Potency [8] | Potency [9] | Potency [10] | Potency [18] | Potency [11] | Potency [12] | Potency [13] | Potency [19] | Potency [14] | Potency [20] | Potency [15] | Potency [16]
